{"source": "the supplement of paper PMC9492666", "note": "Where a name gives a salt, the structure may show the parent alone.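 Note: breast cancer cell viability read out with the CCK-8 kit after co-treatment of each compound with the ferroptosis inducer RSL3.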", "data": [{"test_system": "HCC1937", "test": "relative cell viability, compound + RSL3, vs DMSO (fraction of DMSO control); higher = less growth inhibition", "details": "72 h", "values": [{"smiles": "C[C@H](CCOc1cccc(CC(=O)O)c1)N(Cc1cccc(C(F)(F)F)c1Cl)CC(c1ccccc1)c1ccccc1", "note": "+ COC(=O)c1ccc([C@H]2c3[nH]c4ccccc4c3C[C@H](C(=O)OC)N2C(=O)CCl)cc1 [RSL3]", "relative cell viability": 0.318}, {"smiles": "CCOC(=O)N1c2ccc(C(F)(F)F)cc2[C@@H](N(Cc2cc(C(F)(F)F)cc(C(F)(F)F)c2)C(=O)OC)C[C@H]1CC", "note": "[Torcetrapib] + COC(=O)c1ccc([C@H]2c3[nH]c4ccccc4c3C[C@H](C(=O)OC)N2C(=O)CCl)cc1 [RSL3]", "relative cell viability": 0.642}, {"smiles": "O=C(O)CCn1c2c(c3ccccc31)C[C@H](NS(=O)(=O)c1ccc(F)cc1)CC2", "note": "[Ramatroban] + COC(=O)c1ccc([C@H]2c3[nH]c4ccccc4c3C[C@H](C(=O)OC)N2C(=O)CCl)cc1 [RSL3]", "relative cell viability": 0.41}, {"smiles": "CCC(=O)O[C@]1(C(=O)CCl)[C@@H](C)C[C@H]2[C@@H]3C[C@H](F)C4=CC(=O)C=C[C@]4(C)[C@@]3(F)[C@@H](O)C[C@@]21C", "note": "[Halobetasol Propionate] + COC(=O)c1ccc([C@H]2c3[nH]c4ccccc4c3C[C@H](C(=O)OC)N2C(=O)CCl)cc1 [RSL3]", "relative cell viability": 0.393}, {"smiles": "CN1CCN(c2ccc(/C=C(\\C#N)c3ccccc3Br)cc2)CC1", "note": "[DG172 (dihydrochloride)] + COC(=O)c1ccc([C@H]2c3[nH]c4ccccc4c3C[C@H](C(=O)OC)N2C(=O)CCl)cc1 [RSL3]", "relative cell viability": 0.373}, {"smiles": "O=C(Nc1cnccc1Cl)N1CCN(Cc2ccc3c(c2)OC(F)(F)O3)CC1", "note": "+ COC(=O)c1ccc([C@H]2c3[nH]c4ccccc4c3C[C@H](C(=O)OC)N2C(=O)CCl)cc1 [RSL3]", "relative cell viability": 0.338}, {"smiles": "O=C(O)c1ccnc(N2CC(O)(c3ccc(OCc4c(-c5c(Cl)cccc5Cl)noc4C4CC4)cc3Cl)C2)c1", "note": "[Cilofexor] + COC(=O)c1ccc([C@H]2c3[nH]c4ccccc4c3C[C@H](C(=O)OC)N2C(=O)CCl)cc1 [RSL3]", "relative cell viability": 0.368}, {"smiles": "N[C@@H](Cc1c[nH]cn1)C(=O)O", "note": "[histidine] + COC(=O)c1ccc([C@H]2c3[nH]c4ccccc4c3C[C@H](C(=O)OC)N2C(=O)CCl)cc1 [RSL3]", "relative cell viability": 0.622}, {"smiles": "COc1ccc([C@@H]2OC[C@H]3[C@@H]2CO[C@@H]3c2ccc(O[C@@H]3O[C@H](CO)[C@@H](O)[C@H](O)[C@H]3O)c(OC)c2)cc1OC", "note": "[Forsythin] + COC(=O)c1ccc([C@H]2c3[nH]c4ccccc4c3C[C@H](C(=O)OC)N2C(=O)CCl)cc1 [RSL3]", "relative cell viability": 0.731}, {"smiles": "Cc1coc2c1C(=O)C(=O)c1c-2ccc2c(C)cccc12", "note": "[Tanshinone I] + COC(=O)c1ccc([C@H]2c3[nH]c4ccccc4c3C[C@H](C(=O)OC)N2C(=O)CCl)cc1 [RSL3]", "relative cell viability": 0.218}, {"smiles": "O=C(c1ccc(-c2nc3ccc(F)cc3o2)cc1)N1CCN(C(=O)C2(O)CC2)CC1", "note": "+ COC(=O)c1ccc([C@H]2c3[nH]c4ccccc4c3C[C@H](C(=O)OC)N2C(=O)CCl)cc1 [RSL3]", "relative cell viability": 0.398}, {"smiles": "CC(=O)Oc1cc(C(F)(F)F)ccc1C(=O)O", "note": "[Triflusal] + COC(=O)c1ccc([C@H]2c3[nH]c4ccccc4c3C[C@H](C(=O)OC)N2C(=O)CCl)cc1 [RSL3]", "relative cell viability": 0.717}, {"smiles": "O=C(O)c1c[nH]c2cc(Cl)c(-c3ccc(C4(O)CCC4)cc3)cc12", "note": "+ COC(=O)c1ccc([C@H]2c3[nH]c4ccccc4c3C[C@H](C(=O)OC)N2C(=O)CCl)cc1 [RSL3]", "relative cell viability": 0.572}, {"smiles": "COc1cc([C@@H]2Oc3c(O)cc([C@H]4Oc5cc(O)cc(O)c5C(=O)[C@@H]4O)cc3[C@H]2CO)ccc1O", "note": "[Silychristin] + COC(=O)c1ccc([C@H]2c3[nH]c4ccccc4c3C[C@H](C(=O)OC)N2C(=O)CCl)cc1 [RSL3]", "relative cell viability": 0.567}, {"smiles": "C=CCc1ccc(O)c(-c2cc(CC=C)ccc2O)c1", "note": "[Magnolol] + COC(=O)c1ccc([C@H]2c3[nH]c4ccccc4c3C[C@H](C(=O)OC)N2C(=O)CCl)cc1 [RSL3]", "relative cell viability": 0.789}, {"smiles": "COc1ccc(-c2coc3cc(OC)ccc3c2=O)cc1", "note": "[4',7-Dimethoxyisoflavone] + COC(=O)c1ccc([C@H]2c3[nH]c4ccccc4c3C[C@H](C(=O)OC)N2C(=O)CCl)cc1 [RSL3]", "relative cell viability": 0.251}, {"smiles": "CNC(=O)c1cccc(NC(=O)N2CCC(Oc3ccccc3Cl)CC2)c1", "note": "+ COC(=O)c1ccc([C@H]2c3[nH]c4ccccc4c3C[C@H](C(=O)OC)N2C(=O)CCl)cc1 [RSL3]", "relative cell viability": 0.895}, {"smiles": "Nc1ccc(C(=O)O)c(O)c1", "note": "[Aminopar] + COC(=O)c1ccc([C@H]2c3[nH]c4ccccc4c3C[C@H](C(=O)OC)N2C(=O)CCl)cc1 [RSL3]", "relative cell viability": 0.822}, {"smiles": "Nn1nnc2ccccc21", "note": "[1-Aminobenzotriazole] + COC(=O)c1ccc([C@H]2c3[nH]c4ccccc4c3C[C@H](C(=O)OC)N2C(=O)CCl)cc1 [RSL3]", "relative cell viability": 0.528}, {"smiles": "COc1ccc2c(=O)c(-c3ccccc3)coc2c1", "note": "[7-Methoxyisoflavone] + COC(=O)c1ccc([C@H]2c3[nH]c4ccccc4c3C[C@H](C(=O)OC)N2C(=O)CCl)cc1 [RSL3]", "relative cell viability": 0.396}, {"smiles": "N#Cc1ccc(Oc2cccc(NC(=O)Nc3ccc(Cl)c(C(F)(F)F)c3)c2)cc1", "note": "+ COC(=O)c1ccc([C@H]2c3[nH]c4ccccc4c3C[C@H](C(=O)OC)N2C(=O)CCl)cc1 [RSL3]", "relative cell viability": 0.0959}, {"smiles": "O=C(O)CC[C@H](O)C(=O)O", "note": "[L-2-Hydroxyglutaric acid disodium] + COC(=O)c1ccc([C@H]2c3[nH]c4ccccc4c3C[C@H](C(=O)OC)N2C(=O)CCl)cc1 [RSL3]", "relative cell viability": 0.554}, {"smiles": "O=C(Nc1cccnn1)N1CCC(=Cc2cccc(Oc3ccc(C(F)(F)F)cn3)c2)CC1", "note": "+ COC(=O)c1ccc([C@H]2c3[nH]c4ccccc4c3C[C@H](C(=O)OC)N2C(=O)CCl)cc1 [RSL3]", "relative cell viability": 0.686}, {"smiles": "CC1(C)CC[C@]2(C(=O)O[C@@H]3O[C@H](CO)[C@@H](O)[C@H](O)[C@H]3O)CC[C@]3(C)C(=CC[C@@H]4[C@@]5(C)CC[C@H](O[C@@H]6O[C@H](C(=O)O)[C@@H](O)[C@H](O)[C@H]6O[C@@H]6O[C@H](CO)[C@@H](O)[C@H](O)[C@H]6O)C(C)(C)[C@@H]5CC[C@]43C)[C@@H]2C1", "note": "[Ginsenoside Ro] + COC(=O)c1ccc([C@H]2c3[nH]c4ccccc4c3C[C@H](C(=O)OC)N2C(=O)CCl)cc1 [RSL3]", "relative cell viability": 0.375}, {"smiles": "C[C@H](CCOc1cccc(CC(=O)O)c1)N(Cc1cccc(C(F)(F)F)c1Cl)CC(c1ccccc1)c1ccccc1", "note": "[RGX-104 free Acid] + COC(=O)c1ccc([C@H]2c3[nH]c4ccccc4c3C[C@H](C(=O)OC)N2C(=O)CCl)cc1 [RSL3]", "relative cell viability": 0.333}, {"smiles": "CN(C)C(=N)NC(=N)N", "note": "[Metformin] + COC(=O)c1ccc([C@H]2c3[nH]c4ccccc4c3C[C@H](C(=O)OC)N2C(=O)CCl)cc1 [RSL3]", "relative cell viability": 0.335}, {"smiles": "CC(C)OC(=O)CCC/C=C\\C[C@@H]1[C@@H](CC[C@@H](O)CCc2ccccc2)[C@H](O)C[C@@H]1O", "note": "[Latanoprost] + COC(=O)c1ccc([C@H]2c3[nH]c4ccccc4c3C[C@H](C(=O)OC)N2C(=O)CCl)cc1 [RSL3]", "relative cell viability": 1.03}, {"smiles": "CC(C)c1cc(C(C)C)c(CC(=O)NS(=O)(=O)Oc2c(C(C)C)cccc2C(C)C)c(C(C)C)c1", "note": "[Avasimibe] + COC(=O)c1ccc([C@H]2c3[nH]c4ccccc4c3C[C@H](C(=O)OC)N2C(=O)CCl)cc1 [RSL3]", "relative cell viability": 0.322}, {"smiles": "C[C@@H]1O[C@@H](O[C@H]2[C@H](Oc3cc(O)c4c(c3)O[C@H](c3ccc(O)cc3)CC4=O)O[C@H](CO)[C@@H](O)[C@@H]2O)[C@H](O)[C@H](O)[C@H]1O", "note": "[Naringin] + COC(=O)c1ccc([C@H]2c3[nH]c4ccccc4c3C[C@H](C(=O)OC)N2C(=O)CCl)cc1 [RSL3]", "relative cell viability": 0.949}, {"smiles": "COc1cccc(CNc2ccc(S(=O)(=O)Nc3nc4ccccc4s3)cc2)c1O", "note": "+ COC(=O)c1ccc([C@H]2c3[nH]c4ccccc4c3C[C@H](C(=O)OC)N2C(=O)CCl)cc1 [RSL3]", "relative cell viability": 0.583}, {"smiles": "CC(C)=CCC[C@](C)(O[C@@H]1O[C@H](CO)[C@@H](O)[C@H](O)[C@H]1O)[C@H]1CC[C@]2(C)[C@@H]1[C@H](O)C[C@@H]1[C@@]3(C)CC[C@H](O[C@@H]4O[C@H](CO)[C@@H](O)[C@H](O)[C@H]4O[C@@H]4O[C@H](CO)[C@@H](O)[C@H](O)[C@H]4O)C(C)(C)[C@@H]3CC[C@]12C", "note": "[Ginsenoside Rd] + COC(=O)c1ccc([C@H]2c3[nH]c4ccccc4c3C[C@H](C(=O)OC)N2C(=O)CCl)cc1 [RSL3]", "relative cell viability": 0.616}, {"smiles": "CCC(CC)CC1(C(=O)Nc2ccccc2SC(=O)C(C)C)CCCCC1", "note": "[Dalcetrapib] + COC(=O)c1ccc([C@H]2c3[nH]c4ccccc4c3C[C@H](C(=O)OC)N2C(=O)CCl)cc1 [RSL3]", "relative cell viability": 0.654}, {"smiles": "CC(C)(C)N1C(=O)C(Nc2ccc(N3CCCCC3)cc2)=C(c2ccccc2)S1(=O)=O", "note": "+ COC(=O)c1ccc([C@H]2c3[nH]c4ccccc4c3C[C@H](C(=O)OC)N2C(=O)CCl)cc1 [RSL3]", "relative cell viability": 0.686}, {"smiles": "COc1ccc(-c2cc(=O)c3c(O)c(OC)c(OC)c(OC)c3o2)cc1OC", "note": "+ COC(=O)c1ccc([C@H]2c3[nH]c4ccccc4c3C[C@H](C(=O)OC)N2C(=O)CCl)cc1 [RSL3]", "relative cell viability": 0.343}, {"smiles": "Cc1ccc(CN(CC(O)COc2cccc3[nH]ccc23)C(C)(C)C)cc1", "note": "(stereo unspecified) + COC(=O)c1ccc([C@H]2c3[nH]c4ccccc4c3C[C@H](C(=O)OC)N2C(=O)CCl)cc1 [RSL3]", "relative cell viability": 0.357}, {"smiles": "CCN(CC)c1ccc(C=NNC(=O)c2ccncc2)c(O)c1", "note": "+ COC(=O)c1ccc([C@H]2c3[nH]c4ccccc4c3C[C@H](C(=O)OC)N2C(=O)CCl)cc1 [RSL3]", "relative cell viability": 0.265}]}]}
